# Among all 3,400 compounds or so, about 120 (3.5%) were called active. A selection follows. Results with a measured potency or affinity are listed apart. A number with no mark means an inactive call. How the calls were made is not given here.
# Assay: HepG2 cell cytotoxicity, dose response, cytotoxicity control, ATP luminescence, cherry-pick, activator set 2 (AID 1053143)
# Settings: HepG2 viability, CellTiter-Glo ATP luminescence, 72 h; series mostly up to 26 µM; activity change, negative = cytotoxicity: at the top concentration
row,SMILES,"activity change, negative = cytotoxicity"
1,Fc1cccc(CSc2ccc(-c3ccco3)nn2)c1,-3.59%
2,CC(SCc1ccccc1)C(=O)Nc1ccccc1 (centres undefined),-19.4%
3,COc1c(OC(C)=O)ccc(/C=C/c2ccc3cccc(OC)c3n2)c1[N+](=O)[O-],-13.7%
4,COc1cccc(/C=C/c2ccc3cccc(O)c3n2)c1OC,-17.3%
5,COc1cccc(/C=C/c2ccccn2)c1O,2.62%
6,CCOC(=O)c1cc(OCC)c2c(ccc3ccccc32)n1,-16.6%
7,COc1ccc(-c2csc(NC(=O)CC(C)C)n2)cc1,-14.7%
8,COc1ccccc1N1CCN(/N=C\c2ccc(C)o2)CC1,27.8%
9,COc1ccc(CCNC2CC(=O)N(CCc3ccccc3)C2=O)cc1OC (centres undefined),-2.2%
10,Clc1nc(Nc2ccccc2)nc(Nc2ccccc2)n1,-9.79%
11,O=[N+]([O-])c1ccc(Nc2nccc(Cl)n2)cc1,-17.5% [at 12 µM]
12,COc1ccc2cc(-c3cccnc3)ncc2c1,-8.05%
13,COc1ccc(Nc2ccc3ccccc3c2)cc1,0.933%
14,COc1ccc(NC(=O)Nc2cc(C)ccn2)cc1,3.17%
15,COc1ccc(Nc2nc(N)nc(CSc3nccn3C)n2)cc1,-1.36%
16,O=C(c1ccc(Cl)c([N+](=O)[O-])c1)N(Cc1ccc(Cl)cc1)C1CCS(=O)(=O)C1 (centres undefined),-4.46%
17,Cn1nnc(NC(=O)C(c2ccccc2)c2ccccc2)n1,1.29%
18,O=C(CNC(=O)c1ccccc1)OCC(=O)N1N=C(c2ccc(Cl)cc2)CC1c1ccco1 (centres undefined),0.766%
19,C#CCNC(=O)/C=C/c1ccc(OC)cc1,-15.5%
20,Cc1nc2ccc(NC(=O)c3ccc(Cl)s3)cc2s1,9.53%
21,C=CCOc1ccc2c(OC)c3ccoc3nc2c1OC,-3.4%
22,CCCC(=O)N(C)c1nnc(-c2ccc(OC)cc2)s1,-14.6%
23,COc1ccc(C)cc1NC(=O)C1CCCN1S(=O)(=O)c1ccccc1F (centres undefined),-12.2%
24,Cn1cccc1C(=O)OCC(=O)c1cc2ccccc2o1,15.6%
25,COc1cc(Cl)ccc1OCc1cc(C(=O)N2C[C@@H]3CCC[C@H]2C3)no1,5.09% [at 12 µM]
26,O=C(/C=C/c1ccco1)Nc1nc(-c2ccccc2)cs1,-19.8%

row,SMILES,"activity change, negative = cytotoxicity"
1,Nc1cc(-c2ccc(Cl)cc2)nn1-c1ccccc1,-12.7%
2,Cc1occc1C(=O)O/N=C(\N)c1ccc(Cl)cc1,36.1%
3,O=C(Nc1nc(=O)c2ccccc2s1)c1ccccc1,-0.099%
4,O=C(Nc1nc2ccccc2s1)c1ccc(F)cc1,-23%
5,O=C(c1ccccc1)c1cnc(-c2ccc(Cl)cc2)s1,-21.5%
6,CCCC(=O)N/C(N)=N/c1nc2ccccc2o1,-11.3%
7,Cc1nc(Nc2ccccc2)sc1C(=O)c1ccccc1,5.72%
8,Nc1nc(Nc2ccccc2F)sc1C(=O)c1ccccc1,25.7%
9,Cc1ccc(Nc2ncccc2C(N)=O)cc1[N+](=O)[O-],-16.8%
10,CCOC(=O)c1ccc(N2Cc3ccccc3C2=NC(=O)c2ccncc2)cc1,0.403%
11,Cc1ccc(Nc2nc3ccccc3o2)cc1F,-28.7% [at 12 µM]
12,O=c1sc2ccccc2n1CCCOc1ccccc1,-13.9%
13,Cc1ccc(OCCn2cnc3ccccc3c2=O)c([N+](=O)[O-])c1,-2.42%
14,Cn1c(-c2ccc([N+](=O)[O-])cc2)nc2ccccc21,-8.29%
15,Fc1cccc(-c2ncc(-c3ccccc3)o2)c1,-8.72%
16,O=C(Nc1nc2c(ccc3ccccc32)s1)c1ccco1,-31.8%
17,Cc1cc(NC(=O)c2ccccc2)sc1C,-41.8%
18,Cc1cc2sc(NC(=O)c3ccco3)nc2cc1Cl,-2.65%
19,O=C(Nc1cc(-c2ccccc2)cs1)c1ccco1,-12.4%
20,CCOC(=O)c1ccc2nc(NC(C)=O)sc2c1,8.97%
21,O=C(Nc1nc2ccc([N+](=O)[O-])cc2s1)c1ccco1,-10.7%
22,CCOc1ccc(NC(=O)Cc2ccccc2)cc1,-19.9%
23,COC(=O)c1sc2nc3c(cc2c1N)CCCC3,-2.91%
24,CC(C)c1ccc(NC(=O)c2cccc(Br)c2)cc1,17.8%
25,COc1cc(/C=N/NC(=O)CNC(=O)c2ccccc2)ccc1OC(=O)c1cccs1,-19.2%
26,O=C(Nc1nc2ccc(Cl)cc2s1)C1CC1,-16%

row,SMILES,"activity change, negative = cytotoxicity"
1,CCC1CCCCN1S(=O)(=O)c1ccc(NC(=O)C2CC(=O)N(C(C)(C)C)C2)cc1 (centres undefined),-2.85%
2,O=c1[nH]c2ccccc2nc1CCc1ccccc1,-9.94%
3,Cc1cc(N2CCCCC2)nc2ccc(NC(=O)CCC(=O)NCCC(C)C)cc12,-18.6%
4,COc1cc(OC)cc(C(=O)NCC(=O)Nc2ccc(C)c(Cl)c2)c1,0.049%
5,CCn1ccc(C(=O)Nc2ccc(Cl)cn2)n1,-0.072%
6,c1ccc2c(c1)Cc1cc3ccccc3nc1-2,-11.6%
7,O=C1c2ccccc2-c2nc3ccccc3cc21,-16.9%
8,CC(C)Sc1ccc(C(=O)Nc2ccc(F)cc2F)cn1,-2.75%
9,CCC(C)Sc1ccc(-c2nc3ccc(Cl)cn3c2NCc2ccccc2)cc1 (centres undefined),-18.8%
10,CN(Cc1ccsc1)C(=O)CCc1nnc(CCCc2ccccc2)o1,-9.96%
11,O=C(Nc1ccccn1)C(=O)Nc1ccccn1,-5.28%
12,Cc1n[nH]c(=O)nc1N/N=C/c1ccco1,13.9%
13,Cc1nc(-c2ccc(NC(=O)c3ccccc3Br)cc2)cs1,-4.14%
14,Cc1nc(-c2ccc(NC(=O)CC(C)C)cc2)cs1,-11.5%
15,O=C(Nc1ccccc1N1CCN(c2ccccc2)CC1)c1ccccc1,-2.97%
16,O=C(NC(=O)c1ccccc1)Nc1ccccc1O,-14.8%
17,CCCNC(=O)Nc1cccc(C(=O)OC)c1,-14.5%
18,Nc1ccc2nc(-c3ccccc3)cnc2c1,-14.5%
19,c1ccc(-c2cnnc(-c3ccccn3)n2)cc1,-3.23%
20,O=C(Nc1nccs1)c1cc2c(s1)-c1ccccc1OC2,-3.47%
21,Cc1cc(O)c(NC(=O)c2cccc([N+](=O)[O-])c2)cc1C,1.55%
22,COc1ccc(CCN2C(=NC(C)=O)SC3CS(=O)(=O)CC32)cc1OC (centres undefined),1.28%
23,COc1cccc(N/N=C/c2cccc(Br)c2O)c1,-1.94%
24,Clc1ccccc1C=NNc1ccccn1,-19.2%
25,CCCCSc1nnc(-c2ccc(C)cc2)n1C,-6.32%
26,Clc1ccc(Cn2c(/C=C/c3ccco3)nc3ccccc32)cc1,-7.76%

row,SMILES,"activity change, negative = cytotoxicity"
1,Cc1ccc(/C=C/c2nc3ccccc3[nH]2)o1,-25.4%
2,COc1ccccc1C(=O)Nc1ccc2c(C)cc(=O)oc2c1,7.5%
3,c1ccc2[nH]c(SCC3CCCCO3)nc2c1 (centres undefined),9.84%
4,Oc1ccc(-c2cnc3ccccc3n2)cc1,-12%
5,Cc1cc2ncc(-c3ccccc3)nc2cc1C,-23.2%
6,Cn1c2nc3ccccc3c-2nc2ccccc21,-1.19%
7,CCCCOC(=O)Nc1ccc(C(=O)OC)cc1,-10.3%
8,CC1CCc2nc3sc4c(c3c(N)c2C1)CCCC4 (centres undefined),-18.5%
9,COc1ccc(-c2nc3ccccc3s2)cc1NC(C)=O,6.95%
10,O=C(Nc1nc(-c2nc3ccccc3s2)cs1)C1CC1,-14.7%
11,Cc1nn2c(=O)cc(COC(=O)c3c(F)cccc3Cl)nc2s1,11.9%
12,COc1ccc(/C=C/c2nnc(NC(C)=O)s2)cc1,-7.78%
13,COc1cccc(C(=O)Nc2nc(C)cs2)c1,-14.1%
14,Cc1csc(NC(=O)c2ccc(C)s2)n1,-0.98%
15,O=C(/C=C/c1cccs1)NCc1cccs1,-4.94%
16,O=C(Nc1ccc2c(c1)OCO2)c1ccccn1,-28.9%
17,O=C(O)c1ccc(-c2noc(-c3ccccc3Cl)n2)cc1,-9.54%
18,O=C(Nc1cccc(F)c1)Nc1ccc2c(c1)CCC2,-10.1%
19,O=C(Nc1ccc(F)cc1)Nc1ccc2c(c1)CCC2,0.599%
20,COc1cc(/C=C/C(=O)OCC(=O)NCCc2ccccc2)cc(OC)c1OC,-6.38%
21,COc1cc(/C=C/C(=O)N2C(=O)c3cccc(N)c3C2=O)cc(OC)c1OC,-13.5%
22,Cc1cc(C(=O)COC(=O)c2ccc(O)cc2O)c(C)n1C(C)C,-5.63%
23,c1ccc(-c2csc(N3CCOCC3)n2)cc1,-5.01%
24,Nc1nc(-c2ccc3c(c2)CCO3)cs1,-9.81%
25,O=S(=O)(c1ccc(Cl)cc1)N1CCN(Cc2ccc(O)c3ncccc23)CC1,-26.6%
26,O=C(c1ccc(N2CCOCC2)cc1)c1cccs1,27.7%

row,SMILES,"activity change, negative = cytotoxicity"
1,COc1cc(/C=N/Nc2ccc(Cl)c(C(=O)O)c2)ccc1OC(=O)c1cccs1,-11.9%
2,O=c1oc2ccccc2c2c1ncn2CCN1CCOCC1,1.21%
3,CCc1ccc(CNCCNC(=O)c2ccco2)cc1,-19.8%
4,O=c1c2ccccc2nnn1CSc1nnc2ccccn12,-3.79%
5,CCC(C)(C)c1ccc2c(c1)C(=O)c1ccccc1C2=O,-13.3%
6,O=C(c1ccc2c3n(nc2c1)-c1ccc(Cl)cc1CO3)N1CCOCC1,-29.3%
7,O=C(NCCO)c1ccc2c3n(nc2c1)-c1ccccc1CO3,-34%
8,O=C(O)c1ccc2c3n(nc2c1)-c1ccc(Cl)cc1CO3,-30.5%
9,COCCNC(=O)c1ccc2c3n(nc2c1)-c1ccc(C)cc1CO3,-14.6%
10,CCOC(=O)c1sc(=NC(=O)c2ccccc2Br)n(C)c1C,22.1% [at 12 µM]
11,COc1ccc(CCC(=O)Nc2nnc(C)s2)cc1,-5.22%
12,Cc1ccc(OC(=O)c2c(C)nn(-c3ccccc3)c2C)cc1,5.12%
13,CC(=O)Nc1ccc(-c2cc(N)n(-c3ccccc3)n2)cc1,-17.1%
14,Cc1ccc2cc(/C=C/C(=O)c3ccco3)c(Cl)nc2c1,-14.8%
15,CCOC(=O)N1N=C(CC)CC1(O)C(F)(F)F (centres undefined),10.4%
16,Cn1c(-c2ccc(F)c(F)c2)cc2onc(-c3ccccc3)c2c1=O,-9.83%
17,COC(=O)c1ccc(-c2cc3onc(-c4ccccc4)c3c(=O)n2C)cc1,13%
18,CC(C)C1COC(c2cccc3ccccc23)=N1 (centres undefined),-1.51%
19,CC(=O)c1ccc(NC(=O)c2ccn(C(=O)OCC(C)C)n2)cc1,-22.6%
20,CCOC(=O)c1csc(NC(=O)c2cccs2)n1,-11.3%
21,COc1ccc2cc(CCNC(=O)c3cccs3)c(=O)[nH]c2c1,-6.15%
22,Cc1csc(=NC(=O)c2ccccc2)n1C,-4.28%
23,CC(C)C(=O)Nc1ccc(NC(=O)c2cc3ccccc3o2)cc1,-10.1%
24,COc1ccc2nc(NC3=NCCC3)sc2c1,-13.8%
25,CCOC(=O)c1cccc(NC(=O)c2ccc(F)cc2F)c1,-13.7%
